Source: the supplement of paper PMC10849652
The full data set covers some 8,800 targets. This sample favours those with a hit. About 0.5% of all pairs of compound and target were hits. A number with no mark means an inactive call.

Compound: NCC(=O)Nc1ccc(-n2nc(C(F)(F)F)cc2-c2ccc3c(ccc4ccccc43)c2)cc1
Assay: log2 fold change, soluble protein after heating vs DMSO (PISA); higher = thermal stabilisation; K562 lysate, 10 uM; active = over 0.2 and 3.5 SD of the protein, either way, in both replicates (recomputed)
Procedure, shortened: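 Pellets of K562 cells were dounce-homogenised in PBS pH 7.4 with 1 mM MgCl2, and the crude extract was held at 1 mg/mL protein for a 30 min treatment with 10 μM compound. Aliquots were heated for 3 min over 48°C-58°C and pooled before NP-40 was added to 0.5% at 4°C. The supernatant from 21,000xg for 90 min was quantified by TMTpro 16plex LC-MS/MS with channel sums equalised. Values are reported from duplicates as log-two fold change in thermal stability relative to solvent controls.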

UniProt Q15723, sequence (Q15723 whole entry, looked up): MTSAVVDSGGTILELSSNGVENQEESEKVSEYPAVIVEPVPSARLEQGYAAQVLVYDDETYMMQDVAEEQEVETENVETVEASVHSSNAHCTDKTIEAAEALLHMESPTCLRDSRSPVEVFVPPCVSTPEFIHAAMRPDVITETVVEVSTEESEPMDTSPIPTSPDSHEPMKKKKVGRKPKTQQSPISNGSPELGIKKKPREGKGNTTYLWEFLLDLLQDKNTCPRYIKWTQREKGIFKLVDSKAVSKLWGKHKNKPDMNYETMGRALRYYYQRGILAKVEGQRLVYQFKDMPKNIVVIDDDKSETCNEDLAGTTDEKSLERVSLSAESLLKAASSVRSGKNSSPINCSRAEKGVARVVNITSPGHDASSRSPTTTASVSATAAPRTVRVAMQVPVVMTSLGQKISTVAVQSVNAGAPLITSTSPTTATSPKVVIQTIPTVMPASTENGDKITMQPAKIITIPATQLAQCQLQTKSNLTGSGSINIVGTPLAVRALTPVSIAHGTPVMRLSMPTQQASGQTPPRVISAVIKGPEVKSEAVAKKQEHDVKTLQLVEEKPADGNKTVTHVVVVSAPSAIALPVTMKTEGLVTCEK
UniProt O94905, sequence (O94905 whole entry, looked up): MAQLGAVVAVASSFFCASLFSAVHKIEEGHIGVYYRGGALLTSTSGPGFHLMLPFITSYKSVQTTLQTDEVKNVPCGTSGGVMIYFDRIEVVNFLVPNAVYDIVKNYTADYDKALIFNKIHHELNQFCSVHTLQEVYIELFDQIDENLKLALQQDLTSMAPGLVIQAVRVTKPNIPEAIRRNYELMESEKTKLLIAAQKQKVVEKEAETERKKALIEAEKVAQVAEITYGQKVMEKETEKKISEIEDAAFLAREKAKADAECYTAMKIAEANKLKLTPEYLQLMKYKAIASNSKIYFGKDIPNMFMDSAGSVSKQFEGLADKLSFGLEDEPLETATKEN
UniProt Q06210, sequence (Q06210 whole entry, looked up): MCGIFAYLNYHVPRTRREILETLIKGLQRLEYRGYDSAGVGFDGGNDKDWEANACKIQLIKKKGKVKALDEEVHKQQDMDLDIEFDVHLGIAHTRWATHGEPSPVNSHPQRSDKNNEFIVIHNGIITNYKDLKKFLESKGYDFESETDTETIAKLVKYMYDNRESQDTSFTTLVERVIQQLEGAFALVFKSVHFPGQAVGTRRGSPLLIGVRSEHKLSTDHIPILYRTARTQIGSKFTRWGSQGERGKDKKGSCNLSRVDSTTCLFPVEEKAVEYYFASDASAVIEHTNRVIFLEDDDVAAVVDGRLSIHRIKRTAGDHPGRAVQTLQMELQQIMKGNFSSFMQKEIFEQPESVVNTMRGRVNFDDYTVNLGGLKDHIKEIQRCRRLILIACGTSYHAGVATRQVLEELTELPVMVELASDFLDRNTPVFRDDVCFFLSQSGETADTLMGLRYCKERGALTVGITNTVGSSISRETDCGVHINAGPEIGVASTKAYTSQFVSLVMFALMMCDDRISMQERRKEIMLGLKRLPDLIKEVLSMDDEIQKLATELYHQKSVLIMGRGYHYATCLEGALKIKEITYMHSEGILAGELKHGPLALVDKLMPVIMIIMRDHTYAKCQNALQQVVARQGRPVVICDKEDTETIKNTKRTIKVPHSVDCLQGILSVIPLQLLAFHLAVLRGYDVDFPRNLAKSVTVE
UniProt Q9NV70, sequence (Q9NV70 whole entry, looked up): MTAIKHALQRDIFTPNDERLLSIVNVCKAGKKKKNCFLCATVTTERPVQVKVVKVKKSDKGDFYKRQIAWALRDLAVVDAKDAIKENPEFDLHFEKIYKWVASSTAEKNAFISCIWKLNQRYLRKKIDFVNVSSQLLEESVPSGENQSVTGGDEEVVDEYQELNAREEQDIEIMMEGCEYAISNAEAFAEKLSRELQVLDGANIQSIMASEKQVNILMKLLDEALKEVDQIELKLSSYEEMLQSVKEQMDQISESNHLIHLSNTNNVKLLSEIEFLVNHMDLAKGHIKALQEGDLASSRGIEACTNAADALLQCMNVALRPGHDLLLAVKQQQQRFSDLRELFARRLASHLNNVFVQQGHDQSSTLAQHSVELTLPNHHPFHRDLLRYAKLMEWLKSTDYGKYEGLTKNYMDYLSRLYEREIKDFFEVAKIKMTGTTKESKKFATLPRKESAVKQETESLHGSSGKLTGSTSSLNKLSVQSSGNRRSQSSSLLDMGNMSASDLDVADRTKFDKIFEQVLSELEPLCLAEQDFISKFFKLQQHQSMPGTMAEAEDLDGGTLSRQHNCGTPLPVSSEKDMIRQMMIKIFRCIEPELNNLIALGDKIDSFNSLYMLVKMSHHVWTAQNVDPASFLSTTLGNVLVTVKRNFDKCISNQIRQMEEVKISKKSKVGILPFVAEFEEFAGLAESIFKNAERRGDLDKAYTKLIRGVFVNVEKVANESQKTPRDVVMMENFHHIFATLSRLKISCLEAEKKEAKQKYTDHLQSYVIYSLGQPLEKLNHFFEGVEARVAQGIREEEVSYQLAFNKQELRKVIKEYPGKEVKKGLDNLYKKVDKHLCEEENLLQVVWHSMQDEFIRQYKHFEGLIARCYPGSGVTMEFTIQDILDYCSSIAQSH
UniProt P02792, sequence (P02792 whole entry, looked up): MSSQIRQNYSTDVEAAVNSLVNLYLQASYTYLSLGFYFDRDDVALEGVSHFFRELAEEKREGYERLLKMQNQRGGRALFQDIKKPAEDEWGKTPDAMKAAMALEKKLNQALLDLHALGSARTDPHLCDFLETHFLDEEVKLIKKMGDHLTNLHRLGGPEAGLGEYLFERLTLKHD
UniProt O43427, sequence (O43427 whole entry, looked up): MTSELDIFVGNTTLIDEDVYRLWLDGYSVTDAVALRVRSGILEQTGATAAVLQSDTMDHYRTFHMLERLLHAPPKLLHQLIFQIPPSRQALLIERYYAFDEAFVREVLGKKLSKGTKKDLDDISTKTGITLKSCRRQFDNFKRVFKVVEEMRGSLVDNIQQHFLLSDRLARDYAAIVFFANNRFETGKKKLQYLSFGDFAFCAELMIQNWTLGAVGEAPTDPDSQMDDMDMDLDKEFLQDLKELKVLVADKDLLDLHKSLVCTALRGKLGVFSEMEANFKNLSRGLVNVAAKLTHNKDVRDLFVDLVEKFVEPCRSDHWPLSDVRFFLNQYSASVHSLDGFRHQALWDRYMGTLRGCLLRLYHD
UniProt P48507, sequence (P48507 whole entry, looked up): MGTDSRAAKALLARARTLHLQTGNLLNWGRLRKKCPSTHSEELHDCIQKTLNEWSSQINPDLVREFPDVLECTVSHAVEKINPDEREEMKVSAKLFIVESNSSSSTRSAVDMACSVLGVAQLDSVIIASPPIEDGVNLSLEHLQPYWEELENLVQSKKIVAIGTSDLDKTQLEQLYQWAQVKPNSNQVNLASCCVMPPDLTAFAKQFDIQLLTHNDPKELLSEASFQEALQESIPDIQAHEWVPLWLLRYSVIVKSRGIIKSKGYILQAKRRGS
UniProt P07814, sequence (P07814 whole entry, looked up): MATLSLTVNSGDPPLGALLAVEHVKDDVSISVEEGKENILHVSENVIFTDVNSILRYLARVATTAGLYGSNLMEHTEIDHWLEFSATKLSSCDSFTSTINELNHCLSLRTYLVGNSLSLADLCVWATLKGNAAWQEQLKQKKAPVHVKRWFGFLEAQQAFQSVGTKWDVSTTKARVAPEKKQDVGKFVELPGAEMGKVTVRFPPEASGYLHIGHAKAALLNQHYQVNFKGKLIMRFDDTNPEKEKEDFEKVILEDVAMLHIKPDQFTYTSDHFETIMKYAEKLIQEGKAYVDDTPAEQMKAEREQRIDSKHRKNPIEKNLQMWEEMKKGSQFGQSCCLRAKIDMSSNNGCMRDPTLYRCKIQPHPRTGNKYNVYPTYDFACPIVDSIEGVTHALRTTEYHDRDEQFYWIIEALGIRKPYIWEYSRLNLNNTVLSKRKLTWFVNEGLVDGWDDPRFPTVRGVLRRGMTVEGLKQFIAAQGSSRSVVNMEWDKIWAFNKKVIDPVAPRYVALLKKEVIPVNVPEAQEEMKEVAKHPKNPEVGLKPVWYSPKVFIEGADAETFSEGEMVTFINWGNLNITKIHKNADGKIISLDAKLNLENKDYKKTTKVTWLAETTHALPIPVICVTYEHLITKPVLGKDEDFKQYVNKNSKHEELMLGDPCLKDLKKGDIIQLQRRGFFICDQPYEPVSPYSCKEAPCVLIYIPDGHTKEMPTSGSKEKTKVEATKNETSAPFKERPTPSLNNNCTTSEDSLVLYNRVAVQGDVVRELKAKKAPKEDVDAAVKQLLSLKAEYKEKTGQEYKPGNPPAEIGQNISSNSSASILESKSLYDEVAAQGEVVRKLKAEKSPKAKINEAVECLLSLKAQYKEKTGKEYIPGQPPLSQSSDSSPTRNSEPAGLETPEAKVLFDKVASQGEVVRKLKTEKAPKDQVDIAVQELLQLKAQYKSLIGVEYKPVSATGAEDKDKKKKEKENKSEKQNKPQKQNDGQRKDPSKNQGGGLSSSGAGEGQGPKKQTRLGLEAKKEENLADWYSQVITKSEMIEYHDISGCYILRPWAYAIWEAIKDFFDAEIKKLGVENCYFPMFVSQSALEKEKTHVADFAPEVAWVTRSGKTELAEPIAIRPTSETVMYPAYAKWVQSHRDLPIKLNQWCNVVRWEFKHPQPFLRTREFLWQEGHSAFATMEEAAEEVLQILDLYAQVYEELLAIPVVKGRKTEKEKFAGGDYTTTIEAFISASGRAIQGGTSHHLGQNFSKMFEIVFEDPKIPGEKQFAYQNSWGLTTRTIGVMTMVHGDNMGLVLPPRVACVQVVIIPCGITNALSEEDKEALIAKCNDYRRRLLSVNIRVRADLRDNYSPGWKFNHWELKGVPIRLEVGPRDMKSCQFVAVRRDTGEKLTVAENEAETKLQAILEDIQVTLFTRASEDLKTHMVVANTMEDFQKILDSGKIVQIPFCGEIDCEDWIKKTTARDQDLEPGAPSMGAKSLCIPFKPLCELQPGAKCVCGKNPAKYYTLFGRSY
UniProt P54852, sequence (P54852 whole entry, looked up): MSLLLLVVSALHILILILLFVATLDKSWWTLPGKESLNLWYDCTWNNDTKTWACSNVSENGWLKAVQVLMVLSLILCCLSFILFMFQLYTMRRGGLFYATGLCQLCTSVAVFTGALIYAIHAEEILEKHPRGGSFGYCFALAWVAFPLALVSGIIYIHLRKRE

Row | Target | log2 fold change
1 | FNTB (UniProt P49356) | 0.03
2 | ELF2 (UniProt Q15723) | 0.03
3 | EFCAB14 (UniProt O75071) | 0.039
4 | FDX2 (UniProt Q6P4F2) | -0.03
5 | FBXO30 (UniProt Q8TB52) | -0.01
6 | GFPT1 (UniProt Q06210) | 0.034
7 | FTL (UniProt P02792) | -0.064
8 | FAT2 (UniProt Q9NYQ8) | 0.393
9 | ENSA isoform 3 (UniProt O43768) | -0.029
10 | FKBP8 isoform 2 (UniProt Q14318) | 0.024
11 | ENO1, A0A2R8YEM5 | -0.032
12 | FIGNL1 (UniProt Q6PIW4) | -0.016
13 | GCLM (UniProt P48507) | 0.007
14 | EXOC1 (UniProt Q9NV70) | -0.019
15 | ERLIN2 (UniProt O94905) | -0.012
16 | EPRS (UniProt P07814) | -0.01
17 | EIF2D (UniProt P41214) | 0.03
18 | FADS1, A0A0A0MR51 | 0.054
19 | EPN2 (UniProt O95208) | -0.005
20 | EMP3 (UniProt P54852) | 0.013
21 | DTWD1 (UniProt Q8N5C7) | 0.059
22 | FIG4 (UniProt Q92562) | -0.037
23 | FAM98A (UniProt Q8NCA5) | 0.027
24 | FIBP (UniProt O43427) | -0.049
